# Screens from PubChem.
# Mac1 fbg inh – CD11b/CD18-fibrinogen binding inhibition; P05107+P11215; K562 CD11b/CD18 adhesion to fibrinogen, ATPlite luminescence; Mn2+ added to activate the integrin; 0.54% of 93,000 active; AID 1497; inhibition, % at 10 µM;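 active = primary inhibition of 50% or more at 10 µM, then 40% or more on retest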
# Target sequence (P05107 whole entry, looked up, other chains not shown): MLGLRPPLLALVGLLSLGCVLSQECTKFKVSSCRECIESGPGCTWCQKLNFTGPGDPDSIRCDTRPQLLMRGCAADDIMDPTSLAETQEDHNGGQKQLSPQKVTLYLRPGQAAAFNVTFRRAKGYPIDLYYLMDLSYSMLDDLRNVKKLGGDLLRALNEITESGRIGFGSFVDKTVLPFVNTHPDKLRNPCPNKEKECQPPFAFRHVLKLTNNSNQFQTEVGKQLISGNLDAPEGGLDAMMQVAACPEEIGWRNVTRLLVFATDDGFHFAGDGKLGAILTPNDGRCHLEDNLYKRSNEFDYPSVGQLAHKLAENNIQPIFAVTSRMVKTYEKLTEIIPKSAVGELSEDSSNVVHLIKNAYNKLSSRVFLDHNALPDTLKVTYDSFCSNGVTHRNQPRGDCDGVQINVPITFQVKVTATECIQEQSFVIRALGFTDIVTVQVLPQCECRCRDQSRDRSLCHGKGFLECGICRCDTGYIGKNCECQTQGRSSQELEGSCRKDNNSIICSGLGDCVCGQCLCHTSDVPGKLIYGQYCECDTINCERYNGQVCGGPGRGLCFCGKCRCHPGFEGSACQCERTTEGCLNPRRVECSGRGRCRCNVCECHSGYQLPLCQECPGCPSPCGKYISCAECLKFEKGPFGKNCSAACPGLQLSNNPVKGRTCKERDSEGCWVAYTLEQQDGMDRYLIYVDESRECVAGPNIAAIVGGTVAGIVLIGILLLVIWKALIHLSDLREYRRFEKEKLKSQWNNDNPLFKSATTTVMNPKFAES
# E coli WT exp – blocks growth of wild type E. coli BW25113; OD600 absorbance; growth inhibition, % at 100 µM; 0.15% of 98,000 active; AID 710;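 active = growth inhibition above about 50% at one test dose, limit read from the data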;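 note: growth measured after 20 h incubation at 37 °C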
# Cav3 T inh – inhibitors of human Cav3.2 T-type calcium channel. O95180. Cav3.2-expressing cells, Fluo-4 calcium fluorescence FDSS; active compounds read low. B-score at 10 µM. 4% of 100,000 active;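 active = single-dose well whose peak fluorescence ratio is a statistical outlier from its plate by either plate-standardised score or position-corrected B-score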
# CD11b adhes enh – increases human CD11b/CD18 adhesion to fibrinogen; 0.07% of 93,000 active; activation, % at 10 µM; AID 1499; P05107+P11215; K562 CD11b/CD18 adhesion to fibrinogen, ATPlite luminescence;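 active = 10 µM primary screen giving 50% or more activity, confirmed by 40% or more on retest at that dose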
# The depositor's hits bear a star; x = no result given. Only a selection was taken, and hits are over-represented in it overall.
SMILES,Mac1 fbg inh,E coli WT exp,Cav3 T inh,CD11b adhes enh
CC[C@@H]1CC=C[C@H]2[C@H]1C(=O)N(Cc1ccccc1)[C@H]2c1cc(C)ccc1F,x,x,-0.562,x
CCOC(=O)c1c(NC(=S)NC(=O)c2ccc(Cn3cc(Cl)cn3)o2)sc2c1CCCCC2,3.6,-7.0,0.546,69.0*
CS(=O)(=O)N(CC(=O)NC1CCCC1)c1cccc(F)c1,-1.1,4.0,1.01,2.2
CCN1/C(=C/c2ccc3ccccc3[n+]2CC)C=Cc2ccccc21,94.1*,57.0*,-5.37*,-6.4
Cc1cc(NC(=O)CSc2cn(CCNC(=O)c3ccc(Cl)cc3)c3ccccc23)no1,3.9,-2.0,-6.13*,-1.8
Cc1ccc(-c2noc(CN(C(=O)CCN3C(=O)c4ccccc4C3=O)C(C)C)n2)cc1,-20.0,3.0,-1.55,10.3
CCCOc1ccc(Br)cc1CSC(=N)N,101.6*,x,x,-7.0
CCC/C=N/NC(=O)c1[nH]c2c([N+](=O)[O-])cccc2c1C,-6.1,x,x,6.8
O=C(NC1CCCCC1)C(c1cccs1)N(Cc1cccs1)C(=O)c1cccs1 (centres undefined),x,x,-5.26*,x
COc1ccc(-c2csc(NCCc3nc4cc(Cl)c(Cl)cc4n3CCCO)n2)cc1,x,x,-0.487,x
CC(=O)N(CCC(c1ccccc1)c1ccco1)Cc1cccs1 (centres undefined),x,0.0,-7.36*,x
O=C(NCc1ccc(C(F)(F)F)cc1)C1CC(c2c(Cl)cccc2Cl)=NO1 (centres undefined),-3.1,3.0,-2.61,-3.7
COC(=O)C1=C(CCc2ccccc2)NC(=O)NC1c1ccc(Cl)cc1 (centres undefined),x,x,-1.13,x
COc1ccc(OCc2nnc(SCC(=O)N3CCCc4ccccc43)n2-c2ccc(C)cc2)cc1,5.9,-21.0,-8.19*,-1.6
Cc1ccccc1-c1nnc(NC(=O)CSc2nc3ccccc3s2)s1,x,x,-0.964,x
Cc1ccc(-n2c(Cc3cccn3C)nnc2SCC(=O)Nc2ccc3c(c2)OCO3)cc1,27.0,1.0,-3.91*,-0.6
COc1ccc(-c2cn(-c3ccc(OC)cc3)c3[n+]2-c2ccccc2CC3)cc1,84.5*,x,x,-3.1
Cc1ccc(-c2nc3ccccc3[nH]2)cc1NC(=O)c1sc2cc(Cl)ccc2c1Cl,-29.5,x,x,-4.4
CCOc1ccccc1NC(=O)C1CCN(S(=O)(=O)c2cccc3cccnc23)CC1,-2.8,-5.0,x,-0.4
S=C(NC1CCCCC1)N(CCc1nc2ccccc2[nH]1)C1CCCC1,x,x,-8.31*,x
c1ccc(Cn2cc(CNc3ccccc3)nn2)cc1,x,x,-0.605,x
COc1cc(OC)cc(-c2nnc(SCC(=O)N3CCCc4ccccc43)o2)c1,6.7,-13.0,-4.33*,-2.2
O=C(Nc1ccc2c(c1)C(=O)N(CC1CCCO1)C2=O)c1cccc(Br)c1 (centres undefined),32.4,-1.0,-2.66*,-0.7
CCOc1ccccc1C(=O)N1CCCCC1C (centres undefined),-5.9,-2.0,x,1.1
S=C1SCN(Cc2ccccn2)CN1Cc1ccco1,12.3,71.0*,0.172,-2.3
SMILES,Mac1 fbg inh,E coli WT exp,Cav3 T inh,CD11b adhes enh
O=C(O)CC(NS(=O)(=O)c1cccc2nsnc12)c1ccc(F)cc1 (centres undefined),60.1*,1.0,0.408,-9.1
C/C(N)=C(/C#N)C(=O)COC(=O)CC12CC3CC(CC(C3)C1)C2,3.1,3.0,-2.26,-3.8
Cc1nc(-c2ccc(Cl)cc2)sc1C1(C)CC(c2ccc(C#N)cc2)=NO1 (centres undefined),x,x,-0.264,x
O=C(CSc1nnc(Cc2cccs2)n1-c1ccccc1)Nc1ccc2c(c1)OCCO2,-5.6,-11.0,-4.84*,12.0
CCCCC1(Cc2ccc(OC)c([N+](=O)[O-])c2)C(=O)N(c2ccccc2)N(c2ccccc2)C1=O,-35.6,-13.0,-3.64*,2.7
CCc1cc2c(-c3ccccc3)cc(=O)oc2c(CN2CCOCC2)c1O,8.0,-6.0,-8.72*,0.5
COc1ccc(Cl)cc1NC(=O)CN(c1ccccc1)S(=O)(=O)N(C)C,-3.2,-6.0,-10.2*,-1.6
Cc1ccc(C)c(Oc2coc3cc(OCC(=O)Nc4ccccc4C(C)C)ccc3c2=O)c1,-14.7,x,x,5.4
CCNC(=O)Cc1ccc(NS(=O)(=O)c2ccc(F)cc2)cc1,3.1,8.0,0.0219,-3.0
Clc1nc(-c2ccccc2)cc(-c2ccccc2)n1,-1.1,x,x,4.2
O=C(CSCc1ccc(F)cc1)Nc1nc2c(s1)CCCC2,-9.0,-4.0,-6.56*,1.9
CCOc1cc(/C=N/NC(=O)C(C)Sc2ccccn2)ccc1O (centres undefined),-11.3,x,x,1.8
CCNc1nc(NCc2ccccc2)nc(SCC(=O)Nc2ccccc2)n1,17.3,x,x,3.5
COc1c(F)c(F)c(C(=O)Nc2ccc(N3CCN(Cc4ccccc4)CC3)cc2)c(F)c1F,18.1,-2.0,-4.17,-0.4
CC(C)n1c(C(=O)OCC(=O)NCc2ccc3c(c2)OCO3)cc2sccc21,12.7,-21.0,-3.26*,-4.1
O=C(COc1ccccc1)N1CCN(c2nnc(-c3ccccc3)c3ccccc23)CC1,1.9,-2.0,-2.44,-3.5
O=C(NC(=S)N1CCN(c2c(Cl)cccc2[N+](=O)[O-])CC1)c1cccs1,7.9,-3.0,-4.25*,-0.6
CN(Cc1ccc(-n2cccn2)cc1)C(=O)c1cnn2c1NC(c1ccco1)CC2C(F)(F)F (centres undefined),4.4,-3.0,-7.65*,6.8
CCC1=C(OC(=O)N(CC)CC)N2C(=O)OC(=NCC3CC3)[C@]2(Cc2ccccc2)[C@H]2C1=CC[C@H]1C(=O)NC(=O)[C@H]12,x,x,-0.858,x
O=C(NC1CCCCC1)[C@H](CSCc1ccccc1)N1Cc2ccccc2C1=O,x,x,-2.72,x
CNC(=S)N(Cc1ccc2c(c1)OCO2)C1CC(=O)N(c2ccc(F)cc2)C1=O (centres undefined),-20.7,1.0,-3.96*,11.0
Cc1ccc(NC(=O)CSC(N)=O)cc1Cl,0.0,-6.0,-6.25*,-1.1
Cc1ccc(S(=O)(=O)N2CCN(C)CC2)c(C)c1N(C)S(=O)(=O)c1ccc(Cl)cc1,-1.9,-1.0,0.695,0.0
Nc1nc(Nc2cccc(F)c2)nc2ccccc12,7.8,63.0*,0.417,-4.6
CC(C)CNC(=O)c1ccccc1NC(=O)c1ccccc1N(C)S(=O)(=O)c1ccccc1,9.1,x,x,1.7
SMILES,Mac1 fbg inh,E coli WT exp,Cav3 T inh,CD11b adhes enh
C=C1CCN([C@H](C(=O)NCc2ccco2)C(C)C)S(=O)(=O)c2ccccc21,x,x,0.465,x
Cc1cccc(-c2noc(CN(C(=O)c3ccc(Br)o3)C(C)C)n2)c1,8.3,-11.0,-4.71*,10.7
CCCCOC(=O)c1ccc(NC(=O)/C=C/c2cccs2)cc1,106.3,x,x,-10.5
COc1ccc(/C=N/n2c(N)nc(-c3ccccc3)c2-c2ccccc2)cc1,15.5,-4.0,0.238,0.2
O=C(NCCNC(=O)c1cc(OCC(F)(F)F)ccc1OCC(F)(F)F)Nc1ccc(Cl)cc1,-10.9,6.0,-4.07*,-1.4
N#Cc1ccc(OCc2nnc(SCC(=O)N3CCCc4ccccc43)n2-c2ccccc2)cc1,-2.8,-10.0,-7.38*,-4.5
COC(=O)C1=C(C)N(CCCC(=O)O)C(=O)NC1c1cccc(OC)c1 (centres undefined),x,x,0.459,x
